From PubChem BioAssay AID1347416 (National Center for Advancing Translational Sciences (NCATS), 2020)
Among all 4,100 compounds or so, about 1,600 (39%) were called active. Roughly 25% stayed inconclusive and do not appear here. The list shows a part of the results. Unmarked numbers belong to inactive results. The call rests on the fitted dose curve; in most records, active means well fitted inhibition curve with a large enough effect; inconclusive means small, poorly fitted or top-dose-only effect; inactive means no such curve, though single readings can be large or run the other way.

test: qHTS Validation assay for Inhibitors of Plasmodium falciparum Dd2 growth in vitro; further: nearly all actives have a fitted effect of over 70% in size; details: P. falciparum Dd2 in RBCs, SYBR Green growth, 72 h; series mostly up to 28.7 µM; activity change, negative = inhibition: at the top concentration
In short: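 P. falciparum Dd2-infected red blood cells (2.5% hematocrit, 0.3% parasitemia) grown 72 h at 37 °C under 5% O2 with compounds in a titration, 29 uM to 0.5 nM final. Growth read as SYBR Green-1 fluorescence after ~16 h lysis; artesunate 300 nM as positive control.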
On the % scale 0 is the no-effect control and ±100 the full control effect; potency means the concentration at half of the fitted maximal effect.

Structure (SMILES)	activity change, negative = inhibition	Potency
CCc1noc(-c2cn(C3CCN(C(=O)Cc4cccc(OC)c4)CC3)nn2)n1	-1.95%	–
CCc1nc2c(c(-c3ccc(O)cc3)n1)CCN(Cc1ccccc1C(F)(F)F)CC2	–	2.99 µM (active)
Cc1cnc(C2CCC2)n1C1CCCN(C(=O)CCCc2ccccc2)C1 (stereo not drawn)	–	15 µM (active)
COCCN1C(=O)CS(=O)(=O)C12CCN(C(=O)C1(c3ccccc3)CC1)CC2	1.25%	–
Cc1ccc(S(=O)(=O)N(C)CC2CCOCC2)c(C)c1	48.2%	–
Cc1cccn2c(=O)c3cc(C(=O)NC4CCCC4)c(=N)n(CCc4ccccc4)c3nc12	–	1.88 µM (active)
Cc1ccc(CNC(=O)NCCc2ncc(C)n2Cc2ccc(F)cc2)cc1	-63.1%	–
CC1C(=O)C(C)C(c2cc(Cl)ccc2O)NC1c1cc(Cl)ccc1O (stereo not drawn)	–	6.68 µM (active)
COc1ccccc1CNS(=O)(=O)c1ccc2c(c1)CC(=O)N2C	-10.4%	–
Cc1ccc(-n2cc(-c3ccccc3)nc2S(=O)(=O)CC(=O)Nc2ccc(F)cc2)cc1	-20.6%	–
COc1ccccc1C(=O)NCc1nnc2ccc(-c3ccc(C)cc3)nn12	0%	–
COc1cccc([S+](=O)([O-])N2CCC3(COc4ccccc4C(=O)N3)C2)c1 (stereo not drawn)	5.79%	–
O=C(NCc1ccccn1)C1c2ccccc2C(=O)N(C2CCCC2)C12CCCCC2 (stereo not drawn)	-27.1%	–
COC(=O)[C@@H]1Cc2c([nH]c3ccccc23)[C@H]2C[C@H](N3CCCCC3)C[C@@H](c3ccccc3F)N21	–	5.96 µM (active)
COc1cc(C(=O)Nc2ccc3nc(N4CCN(C)CC4)cc(C)c3c2)cc(OC)c1OC	–	3.35 µM (active)
COc1ccc(C(=O)NC2(C(F)(F)F)C(=O)NC(C)=C2C#N)cc1 (stereo not drawn)	25%	–
CC(C)(C(=O)N1CCN(Cc2ccccc2)CC(O)C1)c1ccccc1 (stereo not drawn)	-5.37%	–
CC(C)Cc1nc2nccc(-c3cccs3)n2n1	4.53%	–
CC(=O)Nc1ccc(CN2CC(N(C)c3ccccc3C)C2)cc1	–	12.2 µM (active)
Cc1cccc(C)c1-n1ncc(C(=O)NCCCN2CCC(C)CC2)c1C1CCN(C(=O)OC(C)(C)C)CC1	–	15 µM (active)
N#Cc1ccccc1CN1CCC([C@@H]2CNC[C@H]2CO)CC1	24.7%	–
CCCN1C(CC(C)C)=NS(=O)(=O)c2cc(NC(=O)c3cccs3)ccc21	–	0.335 µM (active)
Cc1ccc(N(Cc2cccs2)C(=O)C(C)Oc2ccc(Cl)c(C)c2)cc1 (stereo not drawn)	–	7.5 µM (active)
O=C(COc1ccc(F)cc1)N1CCC(c2noc(-c3ccncc3)n2)C1 (stereo not drawn)	-28.6%	–

Structure (SMILES)	activity change, negative = inhibition	Potency
COc1cccc(CN2C(=O)OC3(CCN(Cc4c[nH]c5ccccc45)CC3)C2(C)c2cccnc2)c1 (stereo not drawn)	–	8.41 µM (active)
COc1ccccc1NS(=O)(=O)c1cc(NC(=O)c2cccc(S(=O)(=O)N(C)C)c2)ccc1N1CCOCC1	–	7.5 µM (active)
CN(C)c1cc[n+](Cc2ccccc2)cc1	–	10.6 µM (active)
Cc1ccc(C)c2sc(N3CCN(C(=O)c4ccc([N+](=O)[O-])o4)CC3)nc12	–	4.73 µM (active)
CCCOc1ccc(-c2nonc2NC(=O)c2cc(OC)c(OC)c(OC)c2)cc1OCCC	–	5.96 µM (active)
CN(C)CC1(O)CCC2(CCN(C(=O)c3nccc4ccccc34)CC2)CC1	6.94%	–
COC(=O)c1c(-c2c(Cl)cccc2Cl)noc1NC(=O)NN1CCCCC1	–	2.37 µM (active)
Cc1nc2ccc(C(=O)NCc3cc4n(n3)CCN(C(=O)N(C)C)C4)cc2o1	52.8%	–
Cc1ccc(Oc2nc3c(c(=O)n(Cc4ccccc4)c(=O)n3C)n2C)cc1C	42.4%	–
Cc1cccc(C(=O)NCCc2ncc(C)n2C2CC2)c1	-5.93%	–
Cc1nn2c3c(cnc2c1-c1ccccc1)C(=O)CC(c1ccco1)C3 (stereo not drawn)	–	9.44 µM (active)
O=C1Nc2ccccc2CC12CCCCN2Cc1ccc(C(F)(F)F)cc1 (stereo not drawn)	10.3%	–
COC(=O)C1C2C=CC3(CN(Cc4cccs4)C(=O)C13)O2 (stereo not drawn)	34.7%	–
O=C1CC2(CCN(CC3CCCCC3)CC2)Oc2cc(Cl)ccc21	–	1.5 µM (active)
Cc1nc(N2CCN(C)CC2)c2c3c(sc2n1)CCCC3	63.3%	–
CCC(=O)N1CCCCCCNC(=O)[C@@H]2C[C@@H](C(=O)N3CCN(c4ccccn4)CC3)C[C@@H]21	10.7%	–
COc1ccc2cc1Nc1ccc(cc1)C[C@H](NCc1cccc(C(=O)O)c1)C(=O)N(C)[C@H](C(=O)Nc1ccccc1OCc1ccccc1)C2	–	4.73 µM (active)
CN(CC1(C)CCOCC1)C(=O)c1ccoc1	15.7%	–
O=S(=O)(c1ccc(Cl)cc1)N1CCN(Cc2ccc(O)c3ncccc23)CC1	–	13.3 µM (active)
COCCNC(=O)[C@@H]1C[C@@H](O)CN1C1CCN(C(=O)Cc2ccccc2)CC1	0.0678%	–
Cc1ccc2[nH]c(C(=O)Nc3ccc(F)cc3)cc2c1	33.2%	–
CC(C)(C)CC(C)(C)c1ccc(O)c(Cc2ccc(Cl)cc2Cl)c1	–	1.68 µM (active)
O=C(O)/C=C/c1cccc(NC(=O)c2ccc(Cl)cc2)c1	26.1%	–
COc1ccc(NC(=O)c2ccc3c(c2)N(C)C2CCCCN2C3=O)cc1 (stereo not drawn)	11.3%	–

Structure (SMILES)	activity change, negative = inhibition	Potency
CCCCCCC(O)(c1ccc(OC)cc1)C(CN1CCOCC1)c1ccccc1 (stereo not drawn)	–	4.22 µM (active)
Oc1c(C(Nc2ccccn2)c2ccccc2F)ccc2cccnc12 (stereo not drawn)	–	9.44 µM (active)
CCOc1ccccc1CN1C[C@@H]2C(=O)N(CCN3CCc4ccccc4C3)C(=O)[C@@H]2C1	-14.9%	–
COc1cnc(-c2ccccn2)nc1N(C)c1ccccc1	–	5.96 µM (active)
Cc1ccc(C)c(NC(=O)CN(C)C(=O)c2cc3ccccc3o2)c1	–	13.3 µM (active)
O=C(NC(=S)Nc1ccc(NC(=O)c2cccs2)cc1)c1ccco1	–	9.44 µM (active)
Cc1cc(-c2ccc(S(=O)(=O)Nc3cc(Cl)ccc3C)s2)on1	7.99%	–
CCOC(=O)C1(Cc2ccccc2C(F)(F)F)CCNCC1	-24%	–
CCn1nccc1C(=O)N1CCC(C(=O)N2CCCCCCNC(=O)CC2)CC1	4.4%	–
CCc1ccc(-c2nn(CC(=O)NC3CCCCC3)c3c2cnc2ccc(OC)cc23)cc1	–	9.44 µM (active)
Cc1ccc(Cl)cc1NC(=O)c1cc(S(=O)(=O)N2CCOCC2)cn1C	-14.4%	–
O=C(Nc1cccc(-c2nnc3n2CCCC3)c1)c1ccoc1	-11.3%	–
CCOc1ccc(CC(=O)N[C@@H]2CN(c3ncccn3)C[C@H]2CN(C)C)cc1	-5.61%	–
CC(=O)Nc1cccc(-c2cn(C)c(=O)n3cc(COc4ccccc4)nc23)c1	-5.26% [at 43.1 µM]	–
CCc1noc(-c2cccn3c(CNC(=O)c4ccc(Cl)cc4)nnc23)n1	16.2%	–
COc1ccc(CNC(=O)N2CCCC(CN3CCCC3)CC2)cc1 (stereo not drawn)	-25.2%	–
CCOC(=O)c1ccccc1NC(=O)c1cn(CC(C)C)c(=O)c2cc(OC)c(OC)cc12	–	8.41 µM (active)
O=c1[nH]c(N2CCOCC2)nc2c1CCN(Cc1cc(Br)ccc1F)CC2	–	5.31 µM (active)
N=c1c2c(n(Cc3ccc(F)cc3)c3c1CCC3)CCC2	–	3.35 µM (active)
CCN(CC)C(=O)C(C)[C@@H]1CC[C@@]2(C)CC[C@H](NC(=O)c3cnccn3)[C@@H](C)[C@@H]2[C@H]1O (stereo partly drawn)	-37% [at 43.1 µM]	–
Cc1cc(Oc2c(C(F)(F)F)oc3c(CN4CCC(C)CC4)c(O)ccc3c2=O)cc(C)c1Cl	–	0.75 µM (active)
CCc1ccc(C(=O)N2C[C@@H](CO)[C@H](c3ccccn3)C2)cc1	3.1%	–
COc1cc(OC)cc(-c2cc3nc4c(c(N5CCN(c6ncccn6)CC5)n3n2)CCCC4)c1	–	4.22 µM (active)
S=C(NCc1ccccc1)N1CCn2cccc2C1c1cccnc1 (stereo not drawn)	–	9.44 µM (active)

Structure (SMILES)	activity change, negative = inhibition	Potency
COc1ccc(CCN(C)C(=O)CC(c2cccc(F)c2)c2cn(C)c3ccccc23)cc1OC (stereo not drawn)	–	8.41 µM (active)
CCOC(=O)c1c(NC(=O)/C=C/c2ccc(OCC)cc2)sc2c1CCC2	1.45%	–
COc1ccc(Nc2cc(C)nc3ncnn23)cc1Cl	-25.8%	–
Cc1cc(C)cc(Nc2cc(C)nc3nc(C)nn23)c1	–	5.31 µM (active)
CCOc1ccc(CN2CC[C@@](C)(O)[C@H](N3CCCC3)C2)cc1	-16.2%	–
Cc1cc(C)c(/C=C/c2onc(C)c2S(=O)(=O)N2CCC(C(=O)Nc3ccc(Cl)c(C(F)(F)F)c3)CC2)c(C)c1	–	10.6 µM (active)
CC(C)c1ccccc1Oc1c(C(F)(F)F)oc2c(CN3CCN(C)CC3)c(O)ccc2c1=O	–	0.668 µM (active)
COc1cccc(NC(=O)c2sc3nc(C)c(C(=O)Nc4ccc(C)cc4C)c(-c4ccccc4Cl)c3c2N)c1	–	2.66 µM (active)
CC1(Cc2ccc3c(c2)OCO3)CCCN(C(=O)c2ccccc2-n2cncn2)C1 (stereo not drawn)	-5.72%	–
CCn1cnnc1-c1nn(C)c2c1CN(C(=O)CC(C)C)CC2	22.8%	–
Cc1ccc(CN2CCC(CNC(=O)c3cnn(-c4ccc(C)cc4)c3C3CCN(C(=O)OC(C)(C)C)CC3)CC2)cc1	–	8.41 µM (active)
O=C(COc1ccc(Cl)cc1)NCCc1csc(-c2cccc(F)c2)n1	-1.83%	–
Cc1cnc(C(=O)Nc2cccc3cccnc23)cn1	–	2.66 µM (active)
Cc1ccccc1NC(=O)Nc1ccc2nc(N3CCN(C)CC3)cc(C)c2c1	–	1.5 µM (active)
Oc1ccccc1C1=NN(c2ccccc2)C(c2ccccc2)C1 (stereo not drawn)	–	7.5 µM (active)
COc1ncc(-c2cc(C(=O)NCc3c(C)cc(C)[nH]c3=O)c3c(c2)N(C(C)C)CCO3)cn1	–	9.44 µM (active)
CCC(=O)N(C1CCOCC1)C1CCN(Cc2cc(F)ccc2F)CC1	8.14%	–
O=c1[nH]c(C2CCCN(Cc3ccc(F)cc3)C2)nn1-c1ccc(Cl)cc1 (stereo not drawn)	-21.6%	–
COc1ccc(-n2nc(C3CCN(Cc4ccncc4)CC3)[nH]c2=O)cc1	10.1%	–
O=c1c2ccccc2c(C=Nc2cccc(S(=O)(=O)NC3=NCCCCC3)c2)c(O)n1Cc1ccccc1	–	13.3 µM (active)
COc1ccc(/C=N/Nc2cc(C)nc(-n3nc(C)cc3C)n2)c(OC)c1	–	5.31 µM (active)
